# Test results published in publication PMC5540273 (PLoS ONE, 2017).
# System: PAK6
# Settings: concentration: 1 μM, replicates: in singlicate; n = 1
# 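Further: KINOMEscan kinase panel screen.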
row,SMILES,%Inh
1,COc1cc2ncn(-c3cc(OCC4CCCO4)c(C(N)=O)s3)c2cc1OC (stereo not drawn) [GSK204607],0%
2,COc1ccccc1-c1ccc2c(NC(=O)C3CC3)n[nH]c2n1 [SB-711239],54%
3,Cc1cccc(-c2cc(Nc3ccncc3)c3ccccc3n2)n1 [GSK223675],0%
4,COc1ccc(Nc2nccc(-c3cccc(NC(=O)c4cc5cc(F)ccc5[nH]4)c3)n2)cc1 [GSK1229782],11%
5,COc1ccc(Nc2nccc(NCCNC(=O)Nc3ccccc3F)n2)cc1 [GSK1379901],0%
6,NC(=O)c1nnc2ccccc2c1N,4%
7,CC(C)(C)c1ccc(C(=O)Nc2cn3cc(Cl)ccc3n2)cc1,0%
8,COc1cccc(NC(=O)NC2CCN(c3ccnc(Nc4ccc(F)cc4)n3)C2)c1 (stereo not drawn) [GSK1379721],0%
9,Cc1ccc(-c2cc(-c3c[nH]nc3-c3ccccn3)ccn2)cc1 [GW684088],9%
10,Cc1cc(N2Cc3ccccc3C2)nc(Nc2ccc(S(=O)(=O)N3CCOCC3)cc2)n1.Cl [GSK1669917],0%
11,CC(C)(C)c1ccc(C(=O)Nc2cn3cc(-c4cccnc4)ccc3n2)cc1,15%
12,Cc1ccccc1-n1cnc2c(N)ncnc21 [SKF-97510],12%
13,Fc1cccc(COc2nnc(-c3ccc4c(c3)CCO4)o2)c1,38%
14,Cc1ccc(C(=O)Nc2ccc(Nc3ccnc4cc(-c5ccccn5)ccc34)cc2O)cc1.Cl [GW440146],8%
15,CS(=O)(=O)c1ccc(-c2c(-c3ncn[nH]3)sc(N3CCOCC3)c2C#N)cc1,12%
